# Source: paper PMC7862700, “An all-to-all approach to the identification of sequence-specific readers for epigenetic DNA modifications on cytosine”
# What was measured:
# Test in all cases: DAPPL (digital affinity profiling via proximity ligation, sequencing); 10 mM Tris-HCl pH 7.5, 50 mM NaCl, 1 mM DTT, 4% glycerol, room temperature, 30 min; GST-TFs on glutathione beads, 16-mer random dsDNA library, 0.1% formaldehyde crosslink after washing; high values mean tight binding
# [1] = biological target: T1, FLI1 (Homo sapiens, UniProt Q01543 1-452); conditions: protein: recombinant; tags: N-terminal GST; dsDNA, one strand shown
# T1 sequence: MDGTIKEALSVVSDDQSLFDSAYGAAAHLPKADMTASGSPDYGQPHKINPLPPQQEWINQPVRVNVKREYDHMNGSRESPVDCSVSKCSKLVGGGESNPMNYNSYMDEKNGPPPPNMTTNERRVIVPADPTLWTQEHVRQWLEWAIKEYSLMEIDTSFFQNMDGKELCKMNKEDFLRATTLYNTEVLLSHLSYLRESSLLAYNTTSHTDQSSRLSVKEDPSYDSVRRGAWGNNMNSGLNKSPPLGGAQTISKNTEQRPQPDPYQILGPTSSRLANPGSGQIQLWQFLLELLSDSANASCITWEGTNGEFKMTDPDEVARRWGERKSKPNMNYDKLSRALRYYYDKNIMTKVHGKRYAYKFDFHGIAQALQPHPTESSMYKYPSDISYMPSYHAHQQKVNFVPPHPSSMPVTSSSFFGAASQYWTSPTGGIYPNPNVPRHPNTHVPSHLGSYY
# Outline: (§1)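 Pools of DNA-barcoded human transcription factors, expressed in yeast as GST fusions on glutathione beads and combined with a tag-only sample, were incubated with 200 nmole of a 16-mer random double-stranded DNA library. Incubation took 30 min at room temperature in Tris/NaCl/DTT/glycerol buffer and was followed by washing, 0.1% formaldehyde crosslinking, proximity ligation (BsaI/T4 ligase, 1 h, 37 °C), PCR amplification and sequencing on an Illumina NextSeq500. Binding signal is the ratio of a hexamer's read frequency for a factor to its frequency for the tag-only sample.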
# [2] = biological target: T2, ELK1 (Homo sapiens, UniProt P19419 1-428); conditions: protein: recombinant; tags: N-terminal GST; dsDNA, one strand shown
# T2 sequence: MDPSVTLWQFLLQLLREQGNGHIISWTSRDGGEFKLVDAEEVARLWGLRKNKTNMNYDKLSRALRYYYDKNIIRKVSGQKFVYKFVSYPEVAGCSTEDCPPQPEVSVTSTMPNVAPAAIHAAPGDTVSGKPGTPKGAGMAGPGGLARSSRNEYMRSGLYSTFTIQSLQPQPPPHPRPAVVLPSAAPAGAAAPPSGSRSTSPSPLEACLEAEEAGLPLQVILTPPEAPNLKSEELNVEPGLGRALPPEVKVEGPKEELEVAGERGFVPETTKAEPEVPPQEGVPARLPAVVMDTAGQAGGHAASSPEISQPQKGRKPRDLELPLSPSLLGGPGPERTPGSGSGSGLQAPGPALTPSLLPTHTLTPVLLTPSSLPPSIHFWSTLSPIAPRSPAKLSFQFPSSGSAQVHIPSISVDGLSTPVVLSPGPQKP
# Outline: as §1
# [3] = biological target: T3, GABPA (Homo sapiens, UniProt Q06546 1-454); conditions: protein: recombinant; tags: N-terminal GST; dsDNA, one strand shown
# T3 sequence: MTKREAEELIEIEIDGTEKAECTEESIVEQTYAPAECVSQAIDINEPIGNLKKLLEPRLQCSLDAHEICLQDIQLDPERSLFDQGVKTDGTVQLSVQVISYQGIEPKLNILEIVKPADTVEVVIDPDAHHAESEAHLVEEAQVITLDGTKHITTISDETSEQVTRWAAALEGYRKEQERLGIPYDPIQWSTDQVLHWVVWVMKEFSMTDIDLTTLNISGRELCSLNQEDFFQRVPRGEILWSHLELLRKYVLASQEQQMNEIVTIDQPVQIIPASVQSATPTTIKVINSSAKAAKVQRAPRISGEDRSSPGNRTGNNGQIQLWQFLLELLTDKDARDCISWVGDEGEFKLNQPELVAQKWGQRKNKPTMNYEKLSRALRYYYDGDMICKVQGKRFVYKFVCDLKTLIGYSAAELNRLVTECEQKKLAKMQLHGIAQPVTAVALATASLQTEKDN
# Outline: as §1
# [4] = biological target: T4, ERG (Homo sapiens, UniProt P11308 1-479); conditions: protein: recombinant; tags: N-terminal GST; dsDNA, one strand shown
# T4 sequence: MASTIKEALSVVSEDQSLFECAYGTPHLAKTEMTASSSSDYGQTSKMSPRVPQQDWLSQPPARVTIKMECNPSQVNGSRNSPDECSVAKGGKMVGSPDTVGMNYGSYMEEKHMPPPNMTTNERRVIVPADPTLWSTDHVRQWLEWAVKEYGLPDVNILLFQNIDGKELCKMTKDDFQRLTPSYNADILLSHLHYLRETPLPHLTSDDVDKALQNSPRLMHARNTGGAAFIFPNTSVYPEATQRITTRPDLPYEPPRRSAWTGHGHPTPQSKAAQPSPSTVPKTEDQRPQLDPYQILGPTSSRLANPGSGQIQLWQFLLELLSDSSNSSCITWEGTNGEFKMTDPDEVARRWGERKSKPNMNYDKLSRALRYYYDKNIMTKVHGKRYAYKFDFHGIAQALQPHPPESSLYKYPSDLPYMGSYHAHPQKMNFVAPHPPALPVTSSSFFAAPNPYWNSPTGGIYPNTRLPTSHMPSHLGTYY
# Outline: as §1
# [5] = biological target: ELF1 (Homo sapiens, UniProt P32519 1-619); conditions: protein: recombinant; tags: N-terminal GST; dsDNA, one strand shown
# Outline: as §1
# [6] = biological target: T5, EHF (Homo sapiens, UniProt Q9NZC4 1-300); conditions: protein: recombinant; tags: N-terminal GST; dsDNA, one strand shown
# T5 sequence: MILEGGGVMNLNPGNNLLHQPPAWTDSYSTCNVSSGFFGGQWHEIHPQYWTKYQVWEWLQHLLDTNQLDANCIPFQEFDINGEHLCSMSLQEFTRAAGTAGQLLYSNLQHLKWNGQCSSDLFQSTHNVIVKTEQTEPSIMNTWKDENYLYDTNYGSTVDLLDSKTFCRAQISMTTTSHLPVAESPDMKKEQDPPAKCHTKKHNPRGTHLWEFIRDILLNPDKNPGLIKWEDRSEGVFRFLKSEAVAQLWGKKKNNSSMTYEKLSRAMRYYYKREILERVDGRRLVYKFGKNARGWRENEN
# Outline: as §1
# [7] = biological target: SPI1 (Homo sapiens, UniProt P17947 1-270); conditions: protein: recombinant; tags: N-terminal GST; dsDNA, one strand shown
# Outline: as §1
# [8] = biological target: SPIB (Homo sapiens, UniProt Q01892 1-262); conditions: protein: recombinant; tags: N-terminal GST; dsDNA, one strand shown
# Outline: as §1
# [9] = biological target: T6, ELK3 (Homo sapiens, UniProt P41970 1-407); conditions: protein: recombinant; tags: N-terminal GST; dsDNA, one strand shown
# T6 sequence: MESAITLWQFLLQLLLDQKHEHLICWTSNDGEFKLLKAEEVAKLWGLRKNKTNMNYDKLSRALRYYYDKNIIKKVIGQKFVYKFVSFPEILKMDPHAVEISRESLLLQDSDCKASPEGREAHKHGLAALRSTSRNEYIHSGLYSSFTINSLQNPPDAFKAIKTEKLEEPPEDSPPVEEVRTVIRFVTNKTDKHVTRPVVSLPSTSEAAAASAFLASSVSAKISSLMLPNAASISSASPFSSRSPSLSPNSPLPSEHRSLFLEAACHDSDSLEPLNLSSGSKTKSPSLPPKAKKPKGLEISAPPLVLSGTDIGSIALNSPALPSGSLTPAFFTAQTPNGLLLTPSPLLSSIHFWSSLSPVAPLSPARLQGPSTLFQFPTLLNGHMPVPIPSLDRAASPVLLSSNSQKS
# Outline: as §1
# [10] = biological target: T7, FEV (Homo sapiens, UniProt Q99581 1-238); conditions: protein: recombinant; tags: N-terminal GST; dsDNA, one strand shown
# T7 sequence: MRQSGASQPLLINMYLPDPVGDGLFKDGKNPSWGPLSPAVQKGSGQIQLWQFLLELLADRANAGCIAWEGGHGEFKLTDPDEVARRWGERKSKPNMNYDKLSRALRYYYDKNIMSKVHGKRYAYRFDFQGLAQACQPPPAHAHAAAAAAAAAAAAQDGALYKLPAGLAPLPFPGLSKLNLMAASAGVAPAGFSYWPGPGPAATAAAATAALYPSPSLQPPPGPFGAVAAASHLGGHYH
# Outline: as §1
# [11] = biological target: ETV5 (Homo sapiens, UniProt P41161 1-510); conditions: protein: recombinant; tags: N-terminal GST; dsDNA, one strand shown
# Outline: as §1
# [12] = biological target: HSF1 (Homo sapiens, UniProt Q00613 1-529); conditions: protein: recombinant; tags: N-terminal GST; chain copies: 3; dsDNA, one strand shown
# Outline: as §1
# [13] = biological target: T8, SPIC (Homo sapiens, UniProt Q8N5J4 1-248); conditions: protein: recombinant; tags: N-terminal GST; dsDNA, one strand shown
# T8 sequence: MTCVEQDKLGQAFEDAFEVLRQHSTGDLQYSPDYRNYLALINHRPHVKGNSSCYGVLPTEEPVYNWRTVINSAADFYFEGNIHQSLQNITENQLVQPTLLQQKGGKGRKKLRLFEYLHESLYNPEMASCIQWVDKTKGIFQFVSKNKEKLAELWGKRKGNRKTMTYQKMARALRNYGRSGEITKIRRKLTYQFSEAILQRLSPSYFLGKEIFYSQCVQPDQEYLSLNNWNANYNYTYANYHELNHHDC
# Outline: as §1
# [14] = biological target: ELF4 (Homo sapiens, UniProt Q99607 1-663); conditions: protein: recombinant; tags: N-terminal GST; dsDNA, one strand shown
# Outline: as §1
# [15] = biological target: T9, ELK4 (Homo sapiens, UniProt P28324-2 1-405); conditions: protein: recombinant; tags: N-terminal GST; dsDNA, one strand shown
# T9 sequence: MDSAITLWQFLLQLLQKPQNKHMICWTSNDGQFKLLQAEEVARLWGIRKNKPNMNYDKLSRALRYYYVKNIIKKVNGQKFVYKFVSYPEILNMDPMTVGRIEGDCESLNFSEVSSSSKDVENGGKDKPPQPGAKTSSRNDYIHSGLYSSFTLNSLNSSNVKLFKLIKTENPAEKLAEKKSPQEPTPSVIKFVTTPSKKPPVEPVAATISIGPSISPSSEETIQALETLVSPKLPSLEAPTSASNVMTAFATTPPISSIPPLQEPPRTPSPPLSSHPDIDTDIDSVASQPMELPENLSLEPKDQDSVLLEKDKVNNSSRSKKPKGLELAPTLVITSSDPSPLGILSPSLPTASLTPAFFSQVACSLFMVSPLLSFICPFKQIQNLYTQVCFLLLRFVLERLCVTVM
# Outline: as §1
# [16] = biological target: T10, ETV2 (Homo sapiens, UniProt O00321 1-342); conditions: protein: recombinant; tags: N-terminal GST; dsDNA, one strand shown
# T10 sequence: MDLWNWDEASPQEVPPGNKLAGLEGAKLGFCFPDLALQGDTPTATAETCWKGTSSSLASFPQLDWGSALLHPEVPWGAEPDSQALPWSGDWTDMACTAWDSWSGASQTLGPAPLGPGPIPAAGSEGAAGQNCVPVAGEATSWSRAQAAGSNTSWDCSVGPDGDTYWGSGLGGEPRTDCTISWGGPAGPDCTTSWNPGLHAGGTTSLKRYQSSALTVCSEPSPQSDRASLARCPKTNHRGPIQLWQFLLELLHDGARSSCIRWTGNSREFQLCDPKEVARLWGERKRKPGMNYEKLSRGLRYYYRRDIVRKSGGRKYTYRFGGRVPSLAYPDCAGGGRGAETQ
# Outline: as §1
# [17] = biological target: T11, ELF3 (Homo sapiens, UniProt P78545 1-371); conditions: protein: recombinant; tags: N-terminal GST; dsDNA, one strand shown
# T11 sequence: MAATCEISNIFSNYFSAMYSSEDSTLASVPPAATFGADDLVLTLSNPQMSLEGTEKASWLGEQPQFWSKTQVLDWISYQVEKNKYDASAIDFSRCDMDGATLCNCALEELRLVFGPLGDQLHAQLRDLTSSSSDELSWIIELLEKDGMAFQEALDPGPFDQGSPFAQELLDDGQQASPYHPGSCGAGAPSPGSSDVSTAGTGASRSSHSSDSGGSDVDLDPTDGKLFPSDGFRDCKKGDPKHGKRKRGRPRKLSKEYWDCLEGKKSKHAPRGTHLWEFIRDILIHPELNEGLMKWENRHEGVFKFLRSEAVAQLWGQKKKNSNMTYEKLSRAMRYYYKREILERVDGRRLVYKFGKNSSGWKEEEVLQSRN
# Outline: as §1
# [18] = biological target: CRX (Homo sapiens, UniProt O43186 1-299); conditions: protein: recombinant; tags: N-terminal GST; dsDNA, one strand shown
# Outline: as §1
# [19] = biological target: ETV1 (Homo sapiens, UniProt P50549 1-477); conditions: protein: recombinant; tags: N-terminal GST; dsDNA, one strand shown
# Outline: as §1
# SPIB, sequence (Q01892 whole entry): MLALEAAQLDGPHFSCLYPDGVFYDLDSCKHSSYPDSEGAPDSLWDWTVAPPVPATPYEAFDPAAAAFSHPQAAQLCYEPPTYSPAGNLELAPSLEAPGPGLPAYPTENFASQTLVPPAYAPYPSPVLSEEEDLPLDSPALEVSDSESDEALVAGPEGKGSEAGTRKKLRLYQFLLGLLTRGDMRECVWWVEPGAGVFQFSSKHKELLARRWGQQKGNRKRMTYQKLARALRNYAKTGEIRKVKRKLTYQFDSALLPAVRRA
# ELF4, sequence (Q99607 whole entry): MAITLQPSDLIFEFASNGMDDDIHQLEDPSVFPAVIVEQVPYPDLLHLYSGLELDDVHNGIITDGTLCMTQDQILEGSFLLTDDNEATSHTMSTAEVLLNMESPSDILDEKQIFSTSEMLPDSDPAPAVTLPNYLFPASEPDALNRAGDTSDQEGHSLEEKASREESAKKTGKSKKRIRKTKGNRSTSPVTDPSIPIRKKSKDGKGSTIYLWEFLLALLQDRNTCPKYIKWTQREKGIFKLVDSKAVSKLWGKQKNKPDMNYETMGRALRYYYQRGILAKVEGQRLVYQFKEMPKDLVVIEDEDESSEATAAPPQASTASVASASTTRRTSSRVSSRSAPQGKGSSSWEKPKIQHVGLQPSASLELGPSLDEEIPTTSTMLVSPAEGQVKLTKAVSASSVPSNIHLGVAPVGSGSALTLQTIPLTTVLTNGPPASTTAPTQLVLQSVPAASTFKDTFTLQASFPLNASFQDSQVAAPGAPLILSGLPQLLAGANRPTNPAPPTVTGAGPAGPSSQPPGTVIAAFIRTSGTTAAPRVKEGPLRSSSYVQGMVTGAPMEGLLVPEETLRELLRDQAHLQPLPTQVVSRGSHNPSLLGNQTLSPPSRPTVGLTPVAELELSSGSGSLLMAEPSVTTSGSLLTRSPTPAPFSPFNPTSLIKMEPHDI
# ELF1, sequence (P32519 whole entry): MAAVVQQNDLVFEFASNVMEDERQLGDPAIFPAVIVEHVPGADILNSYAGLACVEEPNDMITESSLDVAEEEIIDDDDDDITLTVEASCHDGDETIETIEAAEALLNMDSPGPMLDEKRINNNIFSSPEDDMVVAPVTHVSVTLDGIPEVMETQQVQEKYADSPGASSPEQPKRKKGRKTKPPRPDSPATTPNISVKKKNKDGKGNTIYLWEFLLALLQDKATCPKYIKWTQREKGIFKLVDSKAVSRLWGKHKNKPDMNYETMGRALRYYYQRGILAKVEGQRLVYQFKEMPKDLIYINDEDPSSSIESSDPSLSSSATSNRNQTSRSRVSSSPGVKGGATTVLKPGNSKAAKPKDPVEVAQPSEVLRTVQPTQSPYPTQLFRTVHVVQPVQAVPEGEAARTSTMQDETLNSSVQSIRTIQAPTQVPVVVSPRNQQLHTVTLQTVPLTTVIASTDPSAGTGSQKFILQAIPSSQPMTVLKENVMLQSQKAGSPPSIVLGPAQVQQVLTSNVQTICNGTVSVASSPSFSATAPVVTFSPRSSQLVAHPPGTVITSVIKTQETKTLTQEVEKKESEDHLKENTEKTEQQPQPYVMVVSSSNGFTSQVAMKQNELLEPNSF
# ETV5, sequence (P41161 whole entry): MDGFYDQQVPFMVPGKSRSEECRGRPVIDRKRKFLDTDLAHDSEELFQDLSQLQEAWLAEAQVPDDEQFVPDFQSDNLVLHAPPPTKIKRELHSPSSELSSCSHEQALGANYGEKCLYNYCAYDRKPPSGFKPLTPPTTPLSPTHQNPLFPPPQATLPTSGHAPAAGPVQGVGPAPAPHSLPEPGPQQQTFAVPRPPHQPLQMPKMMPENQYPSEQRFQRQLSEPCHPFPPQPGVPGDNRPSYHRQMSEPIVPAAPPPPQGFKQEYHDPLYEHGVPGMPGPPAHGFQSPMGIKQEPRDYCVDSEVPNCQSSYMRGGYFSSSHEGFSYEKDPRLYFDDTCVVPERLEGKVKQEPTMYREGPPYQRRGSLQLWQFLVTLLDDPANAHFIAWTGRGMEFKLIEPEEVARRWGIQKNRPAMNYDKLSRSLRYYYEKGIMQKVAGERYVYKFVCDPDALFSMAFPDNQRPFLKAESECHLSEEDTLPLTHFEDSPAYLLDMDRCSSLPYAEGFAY
# ETV1, sequence (P50549 whole entry): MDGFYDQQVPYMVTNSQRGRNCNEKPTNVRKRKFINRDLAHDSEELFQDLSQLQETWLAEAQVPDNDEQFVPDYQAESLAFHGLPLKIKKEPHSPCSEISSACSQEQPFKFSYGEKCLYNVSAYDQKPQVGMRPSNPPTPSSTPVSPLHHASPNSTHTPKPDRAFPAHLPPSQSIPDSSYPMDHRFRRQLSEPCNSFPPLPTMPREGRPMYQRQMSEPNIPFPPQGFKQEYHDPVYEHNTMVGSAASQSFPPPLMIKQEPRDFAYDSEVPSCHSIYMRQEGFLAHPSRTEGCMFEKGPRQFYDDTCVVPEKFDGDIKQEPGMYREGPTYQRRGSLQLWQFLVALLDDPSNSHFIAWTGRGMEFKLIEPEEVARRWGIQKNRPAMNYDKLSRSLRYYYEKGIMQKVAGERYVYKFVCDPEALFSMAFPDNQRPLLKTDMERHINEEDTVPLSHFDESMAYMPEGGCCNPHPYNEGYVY
# HSF1, sequence (Q00613 whole entry): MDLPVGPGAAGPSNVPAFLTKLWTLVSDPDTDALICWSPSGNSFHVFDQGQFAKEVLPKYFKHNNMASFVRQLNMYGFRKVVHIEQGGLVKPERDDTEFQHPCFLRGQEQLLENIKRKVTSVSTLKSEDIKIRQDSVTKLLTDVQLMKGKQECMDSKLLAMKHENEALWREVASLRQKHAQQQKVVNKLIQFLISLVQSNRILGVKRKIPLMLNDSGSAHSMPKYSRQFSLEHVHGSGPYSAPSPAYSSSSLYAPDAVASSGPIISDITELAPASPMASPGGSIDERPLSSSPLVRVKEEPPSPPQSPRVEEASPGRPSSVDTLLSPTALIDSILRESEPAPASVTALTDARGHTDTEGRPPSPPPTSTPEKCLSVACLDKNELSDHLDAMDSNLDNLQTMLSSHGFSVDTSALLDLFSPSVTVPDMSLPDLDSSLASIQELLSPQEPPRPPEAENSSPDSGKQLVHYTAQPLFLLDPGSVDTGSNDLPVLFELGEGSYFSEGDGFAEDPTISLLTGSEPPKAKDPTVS
# CRX, sequence (O43186 whole entry): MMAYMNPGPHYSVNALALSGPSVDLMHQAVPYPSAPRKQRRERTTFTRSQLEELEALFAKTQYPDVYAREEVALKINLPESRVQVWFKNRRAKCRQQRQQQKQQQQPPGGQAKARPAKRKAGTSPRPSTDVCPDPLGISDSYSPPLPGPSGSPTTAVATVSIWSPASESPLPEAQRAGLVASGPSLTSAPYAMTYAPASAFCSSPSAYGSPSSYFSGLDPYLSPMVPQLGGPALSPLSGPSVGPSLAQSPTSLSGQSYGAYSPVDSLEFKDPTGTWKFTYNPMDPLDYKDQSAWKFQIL
sequence,measurement,setting,value
TACTGT,binding signal,[1],"1.15 fold enrichment (6-mer frequency, TF over GST control)"
same,binding signal,[2],"1.21 fold enrichment (6-mer frequency, TF over GST control)"
same,binding signal,[3],"1.13 fold enrichment (6-mer frequency, TF over GST control)"
same,binding signal,[4],"1.12 fold enrichment (6-mer frequency, TF over GST control)"
same,binding signal,[5],"1.12 fold enrichment (6-mer frequency, TF over GST control)"
same,binding signal,[6],"1.19 fold enrichment (6-mer frequency, TF over GST control)"
same,binding signal,[7],"1.11 fold enrichment (6-mer frequency, TF over GST control)"
same,binding signal,[8],"1.12 fold enrichment (6-mer frequency, TF over GST control)"
same,binding signal,[9],"1.11 fold enrichment (6-mer frequency, TF over GST control)"
same,binding signal,[10],"1.11 fold enrichment (6-mer frequency, TF over GST control)"
same,binding signal,[11],"1.15 fold enrichment (6-mer frequency, TF over GST control)"
same,binding signal,[12],"1.05 fold enrichment (6-mer frequency, TF over GST control)"
same,binding signal,[13],"1.1 fold enrichment (6-mer frequency, TF over GST control)"
same,binding signal,[14],"1.12 fold enrichment (6-mer frequency, TF over GST control)"
same,binding signal,[15],"1.25 fold enrichment (6-mer frequency, TF over GST control)"
same,binding signal,[16],"1.34 fold enrichment (6-mer frequency, TF over GST control)"
same,binding signal,[17],"1.03 fold enrichment (6-mer frequency, TF over GST control)"
same,binding signal,[18],"1.11 fold enrichment (6-mer frequency, TF over GST control)"
same,binding signal,[19],"1.17 fold enrichment (6-mer frequency, TF over GST control)"
